Results published in PubChem BioAssay (NCI).
Compounds without any hit were thinned out: in the full panel of roughly 83,000, 20% have a hit.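 Method: cells in 96-well plates; compound added at one concentration; 48 h incubation; percent growth measured; values under 10 scored active.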 Activity calls are given as the source filed them.

system: MDA-MB-468 breast; assay: NCI-60 one-dose screen, 48 h (100 = growth as untreated, 0 = no growth, -100 = all killed); settings: 10 µM unless noted

Structure (SMILES) | growth
O=C1CC(c2ccc3c(c2)OCO3)Nc2ccccc21 (stereo unspecified) | 2.73% (active)
c1ccc2cc(Cn3c(-c4ccc5ccccc5c4)[n+](Cc4ccc5ccccc5c4)c4ccccc43)ccc2c1 | -42.9% (active)
O=[N+]([O-])c1ccc(Cl)c(S(=O)(=O)O)c1 | 112% (inactive)
CNc1ccc(Nc2cccc(C)c2)c2c1C(=O)c1ccccc1C2=O | -13.1% (active)
CCOC(=O)C1(C(=O)OCC)N=C(c2ccccc2)C=C1c1ccccc1 | 94.1% (inactive)
C[n+]1cccc(CC(=O)NO)c1 | 88.3% (inactive)
CC(Oc1ccc(Cl)cc1)c1ccccc1 (stereo unspecified) | 99.9% (inactive)
CCCCCCCCCCCC1=NC(C)(C)CN1CC(C)O (stereo unspecified) | 10% (inactive)
CCCc1cc(CCC)n2nc(N)nc2n1 | 95.8% (inactive)
c1cc2ccc3cc2cc1CNCCOCCNCc1ccc2ccc(cc2c1)CNCCOCCNC3 | -68% (active)
CCN(CC)CCCNCc1cc(-c2ccccc2)nc2cc(Cl)ccc12 | -25.7% (active)
CC(C)CC(CC1=CCC2CC1C2(C)C)C1=C(O)C(C)(C)C(=O)C(C)(C)C1=O (stereo unspecified) | 6.32% (active)
Cn1c(=O)cc2c3c(c(NCCCO)ccc31)C(=O)c1ccccc1-2 | 39.8% (inactive)
CC(=O)Nc1ccc(-n2c(O)c(/C=N/NC(=O)Cc3ccccc3Nc3c(Cl)cccc3Cl)sc2=S)cc1 | 94.2% (inactive)
COC(=O)c1cc(-c2ccc(Cl)c(Cl)c2)[nH]c(=O)c1C#N | 99.6% (inactive)
Nc1ccccc1NC(=O)CCCCC(=O)Nc1ccc2c(c1)/C(=C/c1ccc[nH]1)C(=O)N2 | 50.4% (inactive)
